From PubChem BioAssay (NCI)
The panel holds about 79,000 compounds, 15% with a hit somewhere; the sample as a whole holds those more often. Values without a mark were called inactive. The source made the active and inactive calls. Rule as the data show it: active = growth inhibition above about 70%; inactive = the rest.

How the values were obtained:
[1] = NCI Yeast Anticancer Drug Screen. Data for the rad50 strain (AID 155);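 also: 0% = growth of vehicle-only cultures of the same strain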; conditions: S. cerevisiae rad50 strain growth inhibition; at 50.0 µM; active compounds read high
In short: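 Relative growth inhibition (compound vs vehicle) was measured in yeast with a defined repair-gene alteration.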

[2] = NCI Yeast Anticancer Drug Screen. Data for the mec2-1 strain (AID 157); conditions: S. cerevisiae mec2-1 strain, at 50.0 µM, active compounds read high
In short: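 Growth inhibition is read against vehicle-treated controls after compound exposure of the mec2-1 yeast strain, which is defective in DNA damage repair or cell cycle control.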

[3] = NCI Yeast Anticancer Drug Screen. Data for the sgs1 mgt1 strain (AID 161);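 also: 0% = growth of cultures given vehicle only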; conditions: S. cerevisiae sgs1 mgt1 strain, at 50.0 µM, active compounds read high
In short: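 Growth of a repair-deficient yeast mutant was monitored after compound treatment and expressed as inhibition relative to vehicle-treated cultures.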

[4] = NCI Yeast Anticancer Drug Screen. Data for the cln2 rad14 strain (AID 165);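 also: 0% = growth equal to vehicle treated cultures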; conditions: S. cerevisiae cln2 rad14 strain, at 50.0 µM, active compounds read high
In short: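 Growth inhibition, relative to vehicle-treated controls, is the read-out. The test organism is a yeast strain with defined genetic alterations, cln2 rad14.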

[5] = NCI Yeast Anticancer Drug Screen. Data for the bub3 strain (AID 167); conditions: S. cerevisiae bub3 mutant strain, at 50.0 µM, active compounds read high
In short: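 Screening used yeast with an engineered genetic alteration affecting cell cycle control. Compound-exposed cultures were compared with vehicle cultures, and reduced growth was taken as inhibition.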

[6] = NCI Yeast Anticancer Drug Screen. Data for the mlh1 rad18 strain (AID 175); conditions: S. cerevisiae mlh1 rad18 strain growth inhibition; at 50.0 µM; active compounds read high
In short: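 Cells of a genetically altered yeast strain, deficient in DNA damage repair, were treated with compound. Their growth was then compared with that of vehicle-treated cultures to give inhibition.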

SMILES	growth inhibition [1]	growth inhibition [2]	growth inhibition [3]	growth inhibition [4]	growth inhibition [5]	growth inhibition [6]
N#CC1(C(N)=O)OC1c1ccccc1Cl (stereo unspecified)	-3.1%	-18.1%	1.3%	-37.3%	-7.1%	-16.9%
CC1(C)Cc2ccccc2C1=O	16.1%	-4.85%	4%	-53.6%	-1.65%	-2%
CC(=O)NC1C(OCc2ccccc2)OC(CO)C(O)C1OC(C)C(=O)NC(C)C(=O)N[C@@H](CCC(=O)OCCCNC1c2ccccc2Nc2cccc([N+](=O)[O-])c21)C(N)=O (stereo partly specified)	63.4%	82.7% (active)	78.2% (active)	83.5% (active)	11.7%	77.8% (active)
CC(=O)Oc1ccc(/C=C/c2ccccn2)cc1	6.6%	-1.75%	-1.5%	-55.1%	3.75%	15.3%
OC1C(O)C2OC(c3ccccc3)OC2C2OC(c3ccccc3)OC12 (stereo unspecified)	7.1%	-4.85%	0.95%	0.1%	-15.4%	-2.35%
CC(O)c1ccc(N=NN(C)C)cc1 (stereo unspecified)	-2.5%	2.75%	-3.15%	-1.55%	0%	21.2%
COc1cc2c3cc1Oc1c(O)c(OC)cc4c1C(Cc1ccc(O)c(c1)Oc1ccc(cc1)CC3N(C)CC2)N(C)CC4 (stereo unspecified)	-22.1%	-47.2%	-33.6%	-5.4%	-24.5%	-13%
CC1=CC(=O)C(CCC#N)C(C)(C)C1 (stereo unspecified)	-8.6%	-17.9%	-1.75%	-36.9%	5.85%	-0.4%
COc1cccc(NC(=O)N/C(=C/c2ccc(N(CCC#N)CCC#N)cc2)NC(=O)c2cc([N+](=O)[O-])ccc2Cl)c1	30.8%	16%	-3.15%	-10.1%	-6.8%	36.5%
Cc1cccn(C(=O)c2ccccc2)c1=N	-8.2%	4.1%	1.35%	-41.7%	-16.9%	29.3%
O=c1oc(-c2ccccc2)nc2c1CCCS2	-1.2%	-0.95%	-5.65%	1.85%	-8.25%	-3.05%
CCN(CC)CCC1CCNCC1	0.5%	-25.2%	-1.8%	15.8%	-3.9%	5.75%
C/C(CC(=O)Nc1ccc(C)cc1C)=N/N=C(N)N	-10.8%	-17.2%	-15.2%	15.4%	-17.7%	-17.1%
CNC(=O)OCc1c(COC(=O)NC)c(C)n(-c2ccc(OC)cc2)c1C	20.9%	3.55%	42.1%	15.8%	31.3%	42.8%
N#Cc1[nH]c(=O)n(-c2ccc(Cl)cc2)c1N	-30.1%	-58.6%	-19%	-11.3%	-12.4%	-33%
COC(C(O)C(O)C(O)C(O)CO)n1cnc2cncnc21 (stereo unspecified)	4.05%	5.45%	7.8%	2.9%	-4.2%	2.45%
O=C(NC(Cc1c[nH]c2ccccc12)(C(=O)O)C(=O)O)OCc1ccccc1	23.1%	15.1%	18.7%	29.1%	2.1%	17.8%
OCCN(CCO)c1ncnc2c1ncn2-c1ccc(CCCl)cc1	5.3%	-3.1%	-2.85%	6.05%	19%	0.1%
CN(C)c1ccc(/C=N\NC(=S)NCCCN2CCN(CCCNC(=S)N/N=C/c3ccc(N(C)C)cc3)CC2)cc1	36.1%	9.4%	5.45%	17.6%	1.5%	27.2%
CCCCCCCCC(=O)N1SC(NC(=O)OC)=Nc2ccccc21	98.2% (active)	98.2% (active)	98% (active)	90.2% (active)	97% (active)	98.1% (active)
O=C(C#CP(=O)(O)c1ccccc1)c1ccccc1	22.5%	16.4%	-6.2%	17.5%	-17.6%	3.05%
